# RORgamma inh – inhibitors of mouse ROR gamma transcriptional activity. AID 2551. Potency, µM (highest dose often 53.6 µM), without a hit: at the top dose activity change, negative = inhibition, actives largely listed as inhibitors. Drosophila S2 Gal4-RORgamma UAS-luciferase reporter, 20 h. 310,000 tested, 5.4% active. P51450; further: potency means the concentration at half of the fitted maximal effect; nearly all actives have a fitted effect of over 60% in size
# Target sequence (P51450 whole entry, looked up, the tested form may be a part): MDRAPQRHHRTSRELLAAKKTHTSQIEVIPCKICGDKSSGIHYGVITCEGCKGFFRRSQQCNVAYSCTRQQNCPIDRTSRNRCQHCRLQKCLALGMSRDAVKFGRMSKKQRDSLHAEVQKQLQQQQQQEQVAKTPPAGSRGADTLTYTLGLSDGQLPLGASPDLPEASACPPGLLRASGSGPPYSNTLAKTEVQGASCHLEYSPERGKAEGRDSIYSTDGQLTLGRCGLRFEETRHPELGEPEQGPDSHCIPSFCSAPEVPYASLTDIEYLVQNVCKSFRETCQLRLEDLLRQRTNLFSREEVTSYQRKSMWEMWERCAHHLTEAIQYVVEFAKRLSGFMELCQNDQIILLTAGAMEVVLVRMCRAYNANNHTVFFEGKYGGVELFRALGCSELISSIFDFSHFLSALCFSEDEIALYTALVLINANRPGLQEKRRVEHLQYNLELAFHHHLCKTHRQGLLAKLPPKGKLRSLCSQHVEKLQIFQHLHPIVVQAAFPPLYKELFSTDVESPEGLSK
#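 A Gal4/UAS one-hybrid system in insect cells: metallothionein-promoter Gal4–ROR gamma fusion plus Photinus luciferase reporter. Copper sulfate 700 uM final, 20 hr ambient incubation, luminescent detection after 10 min with reagent.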
# IL1B secr inh – inflammasome signaling inhibition, IL-1 beta readout | THP-1 LPS/ATP IL-1B secretion, AlphaLISA, 16 h; hits give low values | 360,000 tested, 4.7% active | activity change, % at 57.5 µM | AID 743279; in the data active means activity change below about -50%; inconclusive means mostly about -30% to -49%
#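 THP-1 cells pretreated 1 hr with compounds (up to 57.5 uM final), then stimulated with LPS (250 ng/mL final) plus ATP (1.25 mM final); secreted IL-1B measured by AlphaLISA after 16 hr, decreased signal indicating inhibition.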
# DT40 TDP1 no CPT – qHTS for Inhibitors of human tyrosyl-DNA phosphodiesterase 1 (TDP1): qHTS in cells in absence of CPT; Potency, µM (titrated, usually from 46.2 µM), inactives show top-dose activity change, negative = growth inhibition, actives largely listed as inhibitors; DT40 Tdp1-/- hTDP1 cells, no CPT, ATP luminescence, 48 h; 420,000 tested, 15% active; further: potency means the concentration at half of the fitted maximal effect; nearly all actives have a fitted effect of over 55% in size
#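 Cells were dispensed at 400 per well, compounds added by pin tool, plates incubated ≥48 hr at 37 °C, then CellTiter-Glo added for 30 min at room temperature before luminescence reading. Line: DT40 Tdp1-/- complemented with hTDP1; camptothecin omitted.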
# LDHA block – inhibitors of human lactate dehydrogenase A | P00338 | purified LDHA, NADH/diaphorase-resazurin fluorescence; hits give low values | activity change, % (values are at about 110 or 230 µM) | 480,000 tested, 0.15% active; in the data active means activity change below about -30%; inconclusive means mostly about -25% to -30%;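 further: plate controls were DMSO wells for no effect and wells without enzyme for full effect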
#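 Resorufin fluorescence (ex540/em590), read at 0 and 20 min after diaphorase/resazurin addition, reports the NADH left after a 5 min room-temperature reaction of 2 nM human LDH5 with 0.06 mM NADH and 0.2 mM pyruvate.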
# Gal4-VP16 FLuc – inhibits Gal4-VP16 luciferase reporter, ROR gamma counter-screen | Drosophila S2 Gal4-VP16 UAS-luciferase, luminescence, 20 h | 310,000 tested, 3.5% active | Potency, µM (doses to about 53.6 µM), inactives show at the top dose activity, negative = inhibition, actives largely listed as inhibitors;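 further: Gal4-VP16 expression switched on by copper sulfate through the metallothionein promoter; potency means the concentration at half of the fitted maximal effect; nearly all actives have a fitted effect of over 50% in size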
# DT40 TDP1 CPT – DT40-hTDP1 cell growth loss with CPT; chicken DT40 Tdp1-/-;hTDP1 cells + 20 nM CPT, ATP luminescence, 48 h; Potency, µM (series often up to 46.2 µM), inactives show top-dose activity change, negative = growth inhibition, actives largely listed as inhibitors; 420,000 tested, 12% active; AID 686979; further: potency means the concentration at half of the fitted maximal effect; nearly all actives have a fitted effect of over 55% in size
#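 Cell growth measured by CellTiter-Glo luminescence after a minimum 48 h, 37 C compound exposure with 20 nM CPT in Tdp1-knockout DT40 cells stably expressing hTDP1, seeded 400/well; qHTS titration format.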
# * hit, by the source's call; u = inconclusive; x = not tested or not shown. Rows were chosen to be rich in hits. Some 18% of all compounds tested hit in one or more screens of this group. Unless noted, the call rests on the fitted dose curve; in most records, active means well fitted curve in the direction sought with a large enough effect; inconclusive means small, poorly fitted or top-dose-only effect, or another doubt; inactive means no such curve, though single readings can be large; an effect the other way counts as inactive or inconclusive. Unless noted, on the % scale 0 is the no-effect control and ±100 the full control effect.
SMILES,RORgamma inh,IL1B secr inh,DT40 TDP1 no CPT,LDHA block,Gal4-VP16 FLuc,DT40 TDP1 CPT
O=C(COCC(=O)N(c1ccccc1)c1ccccc1)Nc1ccccc1,x,x,x,2,x,x
CCOc1ccc(C(CC(=O)Nc2ccc(C)cc2C)N2Cc3ccccc3C2=O)cc1OC (stereo unspecified),x,x,x,-1,x,x
COc1ccc(C(=O)COC(=O)C2CCCN2C(=O)C23CC4CC(CC(C4)C2)C3)cc1 (stereo unspecified),-1%,1,-24%,-3,-2%,23µM*
CCc1ccc2nc(NC(=O)c3cc(C)on3)sc2c1,5.6µM*,1,8.2µM*,-2,u,9.2µM*
COC(=O)c1ccccc1NC(=S)NC(=O)c1ccc(C)cc1,16µM*,0,-35%,-1,u,u
COCCN(C(=O)C(C)C)c1nnc(-c2cccc(C)c2)s1,32%,-53*,-21%,-4,-2%,-6%
N#Cc1ccc(-c2csc(NNC(=O)c3ccc(Br)cc3)n2)cc1,5µM*,-2,5.8µM*,-8,u,5.2µM*
CCOc1ccc(CCN2C(=O)C(=O)N([C@@H](CC(C)C)CN3CCC[C@H]3CN3C(=O)C(=O)NC[C@@H]3CC(C)C)C[C@@H]2CC(C)C)cc1,x,-28,u,5,x,u
Cc1ccc(NC(=O)Cn2c(=O)ccc3cc(S(=O)(=O)N4CCC(C)CC4)ccc32)cc1Cl,x,x,6.5µM*,-7,x,12µM*
CCN1CCCC1CNC(=O)c1nn(Cc2ccccc2)c(=O)c2ccccc12 (stereo unspecified),x,x,x,3,x,x
COc1ccc(C2/C=C\CN(C(=O)C3CCCCC3)CC(=O)N2Cc2ccc(F)cc2)cc1 (stereo unspecified),23%,-13,u,-3,-2%,u
Cc1cccc(C(=O)O/N=C(\N)Cc2ccc([N+](=O)[O-])cc2)c1,u,-7,-22%,-3,u,26µM*
Cc1ccc(NC(=O)CCCN2C(=S)NC(C)(C)CC2C)cc1 (stereo unspecified),13µM*,-3,-12%,-10,u,1%
CCSC1=C(C#N)C(c2ccc(C)s2)CC(=O)N1 (stereo unspecified),22%,13,-12%,-1,-1%,-22%
Cc1ccc(NC(=O)CSc2nc(-c3ccccc3)nc3cc(=O)[nH]n23)cc1,x,x,x,-3,x,x
O=C(/C=C/c1ccccc1)Nc1ccc(OCCc2ccccc2)cc1,x,x,x,-12,x,x
O=C(CSc1nc2cc(Cl)ccc2s1)NC1CC1,x,x,x,-2,x,x
N#CCCN(C(=O)CSc1nc(CN2CCOCC2)nc2ccccc12)c1ccc(F)cc1,x,x,x,1,x,x
Cc1cc(N2CCN(C)CC2)nc2ccc(NC(=S)N3CCN(c4cccc(Cl)c4)CC3)cc12,-20%,19,2.6µM*,1,-23%,1.8µM*
CCNc1nc(N)c(C(=O)c2ccc(Cl)s2)s1,-7%,-96*,1%,-4,u,-1%
O=C(CSc1ncnc2ccccc12)Nc1cccc2ccccc12,x,x,x,4,x,x
Cn1cc(C(=O)CN2C(=O)COc3ccc(Cl)cc32)c2ccccc21,x,x,x,-2,x,x
CC(N)c1cccc(NS(C)(=O)=O)c1 (stereo unspecified),x,x,x,22,x,x
N#Cc1ccc(NC(=O)C2CC(c3ccccc3F)=NO2)cc1 (stereo unspecified),x,x,x,6,x,x
O=C(CC1OCC2CCCN2C1=O)Nc1ccc([N+](=O)[O-])cc1 (stereo unspecified),u,u,u,-9,u,16µM*
SMILES,RORgamma inh,IL1B secr inh,DT40 TDP1 no CPT,LDHA block,Gal4-VP16 FLuc,DT40 TDP1 CPT
CC(C)c1ccc(NC2CCCN(C(=O)CC3CCCC3)C2)cc1 (stereo unspecified),u,-5,10µM*,3,0%,21µM*
CCCCCCn1c(N2CCN(c3ccccc3)CC2)nc2c1c(=O)[nH]c(=O)n2C,43%,u,u,4,-28%,23µM*
C/C(=N\Nc1ccccc1Br)c1ccc(-c2ccccc2)cc1,x,x,x,5,x,x
O=C(Nc1ccc(Br)cc1)N1CCN(c2nc3ccccc3n2Cc2ccccc2)CC1,x,x,x,1,x,x
CSCCC1NC(=O)C(C(C)=NNC(N)=O)=C1O (stereo unspecified),x,0,16µM*,7,x,u
O=C(Nn1c(Cc2ccccc2)nc2ccccc2c1=O)c1c(O)c2cccc3c2n(c1=O)CCC3,43%,6,u,-2,-10%,u
COc1cccc(/C=N/NC(=O)c2ccc(=O)[nH]n2)c1O,u,87,15µM*,8,3%,23µM*
COc1ccc(-c2nc(C)c(C(=O)N3CCN(C(C#N)c4ccc(F)cc4)CC3)s2)cc1 (stereo unspecified),x,x,x,2,x,x
O=C(c1ccc(Br)cc1)N(Cc1nc2ccccc2c(=O)[nH]1)C1CCCC1,16µM*,u,18µM*,-8,u,u
CCSC1=C(C#N)C(c2ccccc2OC)CC(=O)N1 (stereo unspecified),27%,-18,-23%,-2,5%,u
COc1ccc(/C=C(/Cl)c2nc3ccccc3s2)cc1,x,x,x,0,x,x
Cc1nc(N)sc1-c1csc(Nc2ccccn2)n1,u,-24,u,6,-3%,u
CCOc1ccc(-c2nc(CSCC(=O)NC3CCCc4ccccc43)c(C)o2)cc1 (stereo unspecified),-16%,-77*,u,8,5%,18µM*
Cn1c(SCC(=O)Nc2ccc(C(N)=O)cc2)nc2c(c1=O)SCC2,-17%,46,-4%,-4,2%,7%
COc1ccccc1OCC(=O)Nc1nc(-c2ccc(S(=O)(=O)N3CCOCC3)cc2)cs1,x,11,13µM*,-4,x,21µM*
CCC(C)Oc1ccccc1C1CC(=O)NC2=C1C(=O)CC(C)(C)C2 (stereo unspecified),x,x,x,-3,x,x
O=C(NCC12CC3CC(CC(C3)C1)C2)c1nn2c(c1Cl)NC(c1ccco1)CC2C(F)(F)F (stereo unspecified),u,-8,u,-8,14µM*,u
